The sample as a whole holds a higher share of hits than the screen did.
Dicer processing: inhibitors of Dicer pre-microRNA processing, primary screen, biochemical, cat-ELCCA, chemiluminescence. Endoribonuclease Dicer (Homo sapiens), Q9UPY3. cat-ELCCA pre-miR-21 Dicer processing; stronger effect = higher value. z-score at 25 µM. hit rate 6% among 47,000. AID 1347074, 2019; in the data active = z-score above about 3, passing the limit was not always enough;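 note: plate controls were vehicle for no effect and no enzyme for full effect; higher signal means more uncleaved substrate so more Dicer inhibition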
An asterisk follows results filed as active.

Results for Cc1ccc(CN2CCN(C(C)C)CC2)cc1 ?
Dicer processing: 2.86

Results for CC(=O)c1ccc(Cl)c(-n2c(=S)[nH]c3ccccc3c2=O)c1 ?
Dicer processing: -0.99

How did N#CC1=C(N)Oc2c(c(=O)oc3ccccc23)C1c1cccnc1 (configuration not stated) do in these assays?
Dicer processing: -1.16

What do the screens show for `O=C(NNS(=O)(=O)c1ccc(C(F)(F)F)cc1)C1(O)CN2CCC1CC2` (configuration not stated)?
Dicer processing: 0.82

How did CCOC(=O)C1=NN(c2cccc(Cl)c2)C2c3cccc4cccc(c34)C12 (configuration not stated) do in these assays?
Dicer processing: 2.27

How did Cc1ccc2nc(C(F)(F)F)n(-c3ccc(Cl)cc3)c(=O)c2c1 do in these assays?
Dicer processing: 1.76

What do the screens show for `C=C(C)Cc1c(C)nc(SCC(=O)C(C)(C)C)nc1OC(=O)N(C)C`?
Dicer processing: 1.86

Results for COc1ccc(C=C2C(=O)C3CCN2CC3)cc1Br ?
Dicer processing: 1.08

How did CC12CCC3(C[C@@H]1CCC1C2CCC2(C)C1CC[C@]2(C)O)OCCO3 (some centres not stated) do in these assays?
Dicer processing: 0.6

What do the screens show for `CSc1ccc(CN2CCN(Cc3ccccc3Cl)CC2)cc1`?
Dicer processing: 0.04

Results for CCSc1nnc(C2CCNCC2)o1 ?
Dicer processing: -1.73

What do the screens show for `COCc1cc(OC(=O)N(C)C)nc(Cc2c(Cl)cccc2Cl)n1`?
Dicer processing: 0.6

How did O=C(NC1CN2CCC1CC2)c1cccc(Cl)c1 (configuration not stated) do in these assays?
Dicer processing: -0.41

How did Cc1ccc2[nH]c(=S)n(-c3ccc(Br)c(C)c3)c(=O)c2c1 do in these assays?
Dicer processing: 1.72

Results for C=C(C)Cc1c(COC)nc(-c2ccc(C)c(Cl)c2)nc1OC(=O)N(C)C ?
Dicer processing: 6.46

What do the screens show for `Clc1cc(Br)ccc1NC1=NCCS1`?
Dicer processing: 0.58

What do the screens show for `CCCCCCn1c(N)c(C(=O)OC)c2nc3ccccc3nc21`?
Dicer processing: -0.6

How did Clc1cccc(CN2CCN(Cc3ccc4c(c3)OCO4)CC2)c1 do in these assays?
Dicer processing: -0.43

What do the screens show for `Cc1cc(C)c(NC2=NCCS2)c(C)c1`?
Dicer processing: -0.62

What do the screens show for `Clc1cccc(NC2=NCCS2)c1Cl`?
Dicer processing: 3.6*

Results for Cc1ccc(-n2c(=S)[nH]c3ccccc3c2=O)cc1 ?
Dicer processing: 1.43

Results for Fc1ccc(CNC2CN3CCC2CC3)cc1 (configuration not stated) ?
Dicer processing: 3.09*

What do the screens show for `COc1ccc(OC)c(NC2=NCCS2)c1`?
Dicer processing: 3.1*

What do the screens show for `C[C@]12CCC3[C@@H](CC[C@@H]4C[C@H](O)CC[C@]34C)[C@@H]1CCC2=O` (some centres not stated)?
Dicer processing: 0.03

What do the screens show for `CC12CC(C(=O)C(F)(F)F)=C(O)C=C1CCC1C2CCC2(C)C(O)CCC12` (configuration not stated)?
Dicer processing: -1.99

What do the screens show for `CC12CN3CC(C)(CN(C1)C3c1ccco1)C2O` (configuration not stated)?
Dicer processing: -1.1

What do the screens show for `Cc1ccc(NC2=NCCS2)c(C)c1`?
Dicer processing: 1.6

How did CN(C)CC1(CC(=O)O)CCCCC1 do in these assays?
Dicer processing: 0.34

Results for Cn1cncc1C(O)c1ccccc1 (configuration not stated) ?
Dicer processing: 0.37

How did Nc1ccc(Cc2ccc(N)cc2)cc1 do in these assays?
Dicer processing: 7.57*

Results for Cc1nc2ccccc2c(=O)n1-c1ccc(Br)cc1 ?
Dicer processing: -0.44

Results for O=C(NC(=S)Nc1ccccc1OC(F)(F)F)Oc1ccccc1 ?
Dicer processing: -4.46

Results for N#CC(C#N)=NNc1c(Cl)cc(C(F)(F)F)cc1Cl ?
Dicer processing: -0.79

What do the screens show for `COc1ccc(CN2CCN(Cc3ccc(Br)cc3)CC2)cc1`?
Dicer processing: -0.08

What do the screens show for `O=c1c2ccccc2nc(/C=C/c2ccccc2)n1-c1cccc(O)c1`?
Dicer processing: 3.14*

How did Clc1ccccc1CN1CCN(Cc2ccc3c(c2)OCO3)CC1 do in these assays?
Dicer processing: 3.86*

How did CC(=O)CC(c1cccc([N+](=O)[O-])c1)c1c(OC(C)=O)c2ccccc2oc1=O (configuration not stated) do in these assays?
Dicer processing: 0.15

What do the screens show for `CN(C)C(=O)Oc1nnc(SCc2ccccc2)n1-c1cccc(Cl)c1`?
Dicer processing: -0.56

What do the screens show for `Fc1cccc(CN2CCN(Cc3ccccc3Cl)CC2)c1`?
Dicer processing: 6.4*

What do the screens show for `O=c1c2ccccc2nc(C(F)(F)F)n1-c1ccccc1`?
Dicer processing: 2.79

How did CCC1C(C#N)=C(N)Oc2c1c(=O)oc1ccccc21 (configuration not stated) do in these assays?
Dicer processing: -0.66

What do the screens show for `O=C(C(Cl)Cl)N1CCSCC1`?
Dicer processing: 0.17

How did Cc1oc2cc(OC(=O)N(C)C)ccc2c(=O)c1Oc1ccccc1Br do in these assays?
Dicer processing: 1.2

What do the screens show for `COc1cc(-n2c(SC)nc3ccccc3c2=O)c(OC)cc1Cl`?
Dicer processing: 0.26

Results for CCSCc1cc(OC(=O)N(C)C)nc(-c2ccc(C(F)(F)F)cc2)n1 ?
Dicer processing: 0.8

How did CC12CCC3C4CCC(=O)C=C4CCC3C1CCC2=O (configuration not stated) do in these assays?
Dicer processing: -1.78

Results for CC1CN=C(Nc2cccc(C(F)(F)F)c2)S1 (configuration not stated) ?
Dicer processing: 0.02

What do the screens show for `CSc1nc(OC(=O)N(C)C)cc(-c2ccccc2)n1`?
Dicer processing: 3.69*

How did O=[N+]([O-])/C=C/c1ccc(Cl)c(Cl)c1 do in these assays?
Dicer processing: 0.83

Results for CCOc1ccc(Br)cc1/C=C(\C)[N+](=O)[O-] ?
Dicer processing: -1.01

How did CCC1(C(=O)c2ccc(C)cc2)C2c3cc(Br)ccc3OC(=O)C21C(=O)OC (configuration not stated) do in these assays?
Dicer processing: 0.29

How did O=c1c2ccccc2nc(/C=C/c2ccc([N+](=O)[O-])o2)n1-c1ccc(Br)cc1 do in these assays?
Dicer processing: 2.33

What do the screens show for `O=C(Cn1cc(C(=O)c2ccccc2)c2ccccc21)NCc1ccc2c(c1)OCO2`?
Dicer processing: 3.54*

Results for COCc1cc(OC(=O)N(C)C)nc(-c2cccc(C)c2)n1 ?
Dicer processing: 0.37

How did O=C1C2CCN(CC2)C1CSc1ccc(Cl)cc1 (configuration not stated) do in these assays?
Dicer processing: -0.31

How did CC1CC(O)(c2ccccc2)C(C)CN1C (configuration not stated) do in these assays?
Dicer processing: 3.58*

How did c1coc(CNCCc2ccc3c(c2)OCO3)c1 do in these assays?
Dicer processing: 7.68*

How did CC12CCC3C4CCC(=O)C=C4CCC3C1CC[C@]2(C)O (some centres not stated) do in these assays?
Dicer processing: -0.7

What do the screens show for `CC1(C)CN=C(NCc2ccccn2)S1`?
Dicer processing: 4.01*

What do the screens show for `CC(=O)N1N=C2C3CCN(CC3)C2C1c1cccc(F)c1` (configuration not stated)?
Dicer processing: -0.66

What do the screens show for `CC1(C)CN=C(Nc2ccc(Cl)cc2)S1`?
Dicer processing: -3.43
